# This is a sample that favours compounds with a hit; in the whole collection about 6.2% have one here.
# Marburg entry inh = inhibitors of Marburg virus binding or cell entry | 1.8% of 300,000 active | AID 540276 | Potency, µM (titrated, usually from 37.8 µM), for the others: at the highest dose activity change, negative = inhibition, usual class: inhibitors | Marburg virus pseudotyped entry inhibition, cell reporter; calls by dose curve; tested in HEK293 cells; note: potency is the fitted concentration of half-maximal effect
# HCMV antiviral = inhibitors of human cytomegalovirus; HFF cells, HCMV-luciferase reporter, 72 h; hits give low values; activity change, negative = inhibition, % at 57.5 µM; 4.5% of 410,000 active; AID 1259415; in the data active = activity change below about -60%; inconclusive = no clear call, values can overlap the other calls; inactive = above about -39%
#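 Cell-based, HFFs, 1000 cells/well, 16 h 37C; cpds in DMSO + HCMV-luc, MOI 1 PFU/cell; 72 h 37C; OneGlo luminescence after 5 min RT; norm. to buffer vs Salinomycin 10uM.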
# LASV entry inh = inhibitors of Lassa virus binding or cell entry; Lassa virus pseudotype entry inhibition, cell reporter; Potency, µM (highest dose often 37.9 µM), inactives show at the highest dose activity change, negative = inhibition, usual class: inhibitors; 1.2% of 300,000 active; calls by dose curve; tested in HEK293 cells; note: potency is the fitted concentration of half-maximal effect; nearly all actives have a fitted effect of over 50% in size
# FMDV antiviral = blocks foot and mouth disease virus; FMDV antiviral cell-based qHTS; Potency, µM (top dose mostly 57.9 µM), for inactives: at the top dose activity change, negative = inhibition, most hits filed as inhibitors; 1.2% of 410,000 active; AID 1159524; calls by dose curve; tested in HEK293T cells; note: read-out not given here; potency is the fitted concentration of half-maximal effect; nearly all actives have a fitted effect of over 45% in size
# An asterisk follows results filed as active; ? = inconclusive; . = no result shown; [ ] = another dose, or the depositor's remark. % is set by controls: 0 for no effect and ±100 for the full control effect.
SMILES,Marburg entry inh,HCMV antiviral,LASV entry inh,FMDV antiviral
COc1ccc(NC(=O)CCCCCN2C(=O)CCC2=O)cc1Cl,9%,15,33%[14.3 µM],16%
COc1ccccc1-n1c(SCC(=O)c2ccc(O)cc2O)nc2cc([N+](=O)[O-])ccc21,2.2µM*,134,4%,?
CCCC1=Nc2cc(C(=O)NC(C)c3ccccc3)ccc2Sc2ccc(C)cc21 (stereo unspecified),?,-21,?,-3%
CC1(C)Cc2ccccc2C(NNC(=O)c2ccccn2)=N1,?,?,?,-10%
Cc1cc(C)cc(NC(=O)C2CCN(C(=O)[C@@H]3Cc4ccccc4CN3)CC2)c1,.,-7,.,-17%
Cc1noc(C)c1C(=O)OCC(=O)Nc1cccc(S(=O)(=O)N(C)C)c1,19%,-30,2%,14%
Cc1csc(CNc2ncnc3ccc(-c4ccc5c(c4)OCO5)cc23)c1,.,-69*,.,?
Cc1ccc(NC(=O)c2ccc3c(c2)OCCO3)cc1C,?,-26,?,13µM*
CCCCN(CCCC)c1nc(-c2ccncc2)nc2ccccc12,.,-70*,.,28µM*
Cc1ccc(OCCCCNC2CCCCC2)c(C)c1,7.3µM*,-37,?,?
CCOc1cc(/C=C\[N+](=O)[O-])ccc1OCC(=O)Nc1ccccc1C,0%,.,.,25µM*
CCOC(=O)N1CCN(Cc2ccc3c(c2)CN(C(=O)c2cc(-c4ccccc4)on2)CCO3)CC1,.,.,.,28µM*
COc1ccc(C=C2CS(=O)(=O)CC(=Cc3ccc(OC)cc3)C2=O)cc1,.,-99*,.,13µM*
c1ccc(CNCCC(Cc2ccccc2)c2ccco2)cc1 (stereo unspecified),?,24,?,-5%
Cc1ccc(Cn2nc(C)c(NC(=O)CSc3nc4c(c(C(F)(F)F)n3)CCc3ccccc3-4)c2C)cc1,25%,?,3%,?
COc1c(Cl)cc(Cl)cc1/C=C/C(=O)c1ccc(NC(=O)c2cccs2)cc1,11µM*,-99*,?,0%
O=C(c1ccc2c(c1)N(Cc1cccc(Cl)c1)C(=O)c1ccccc1S2(=O)=O)N1CCCCC1,.,-73*,?,-5%
Cc1cc(F)ccc1NC(=O)C1CCCN(C(=O)c2cnn(-c3ccccc3)c2-n2cccc2)C1 (stereo unspecified),5%[46.1 µM],-25,-23%[46.1 µM],-27%
CCCCCCCCCCOC(=O)Cn1c(COc2ccc(OC)cc2)[n+](C)c2ccccc21,3.2µM*,.,?,?
COC(=O)C1=C(c2cccc(C#N)c2)C[C@@H]2CC[C@H]1N2C(=O)NCc1cc(C)oc1C(F)(F)F,.,-71*,.,-3%
Cc1cc(C)n2c(Nc3ccc4c(c3)OCCO4)c(-c3ccc(F)cc3)nc2n1,.,74,.,21%
CCC(=O)N1CCc2cc(S(=O)(=O)CCC(=O)Nc3ccc(Cl)c(C(F)(F)F)c3)ccc21,2%[46.1 µM],-91*,-1%[46.1 µM],0%
Cc1ccc(Nc2nc(-c3cccs3)cs2)nc1,.,103,.,-90%
COc1cc(SC)ccc1C(=O)N1CCN(c2ccccc2)CC1,-23%[46.1 µM],-2,13µM*,-22%
COCCN(CCOC)c1nc(-c2ccccc2)nc2ccccc12,.,-36,.,?
SMILES,Marburg entry inh,HCMV antiviral,LASV entry inh,FMDV antiviral
Cc1c(C(=O)N(C)c2cccc(C(F)(F)F)c2)sc2nc3n(c(=O)c12)CCCCC3,.,-76*,4%[46.1 µM],-27%
c1ccn2c(SCc3ccc4c(c3)OCO4)nnc2c1,?,65,20%,61%
C1CCC2(CC1)C1=C(CCCC1)Nc1nnnn12,-10%,-93*,-6%,-21%
O=S(=O)(CC(O)COc1ccc(Br)cc1)c1ccccc1 (stereo unspecified),.,19,.,-4%
Cc1ccc(OCC(=O)Nc2ccc(O)c(-c3nc4ccccc4o3)c2)cc1,-3%,-76*,?,?
CSc1oc(-c2ccc(F)cc2)nc1S(=O)(=O)c1ccc(Br)cc1,-11%[46.1 µM],-2,?,-21%
O=C(N/N=C/c1cc(Cl)cc([N+](=O)[O-])c1O)NC12CC3CC(CC(C3)C1)C2,?,9,11%,22µM*
Cc1ccccc1OCC(=O)Nc1cccc(C(=O)OCc2cc(=O)n3c(C)csc3n2)c1,.,-89*,14%[46.1 µM],-23%
CCn1c(C)cc(C(=O)CN2C(=O)c3ccccc3S2(=O)=O)c1C,?,?,1.4µM*,?
O=C(O)CNS(=O)(=O)c1ccc(Br)s1,-21%,19,4%,-3%
CCCCOc1ccc(Cl)cc1CSc1n[nH]c(C)n1,0.21µM*,-2,-26%,?
COc1cccc(NC(=O)C2(C)CCN2C(C)C)c1OC (stereo unspecified),.,-6,.,-20%
COc1cc(/C=N/O)ccc1OCc1ccc(C(=O)O)cc1,0.1µM*,59,?,4.5µM*
CCOc1c(S(=O)(=O)NC2CC(C)(C)NC(C)(C)C2)ccc(Cl)c1Cl,10µM*,-34,-25%[46.1 µM],-2%
NC(=O)C1Cc2ccccc2CN1S(=O)(=O)c1cccs1 (stereo unspecified),-6%[46.1 µM],24,2%[46.1 µM],-12%
Cc1cc(C)nc(N(C#N)CN2C(=O)c3ccccc3S2(=O)=O)n1,-24%,41,-2%,40µM*
O=C(NCc1ccco1)c1cc2c(s1)CCCCC2,2%,68,?,91%
Cc1ccc(N=Nc2c(N)n[nH]c2N)cc1,16%[46.1 µM],46,-6%[46.1 µM],20%
COc1cccc(C(C)(O)c2nc(-c3cnc4ccccc4c3)cs2)c1 (stereo unspecified),.,-62*,.,?
COC1=CC(=O)OC(/C=C/c2ccccc2)C1 (stereo unspecified),18%,-31,15%,3%
CCSc1nnc(NC(=O)CSc2nc3c(c(=O)n2C)SC(C)C3)s1 (stereo unspecified),-19%,-85*,14%,.
COc1ccc(COC(=O)c2ccc(N3CCCC3=O)cc2)cc1F,-10%,-4,-17%,-22%
CCCn1c(=O)c(C(=O)NCc2ccccc2Cl)c(O)c2ccccc21,1%,-37,?,-14%
